The text below walks through data of PubChem BioAssay (NCATS).

Values joined by “and” are separate entries in the source; they are usually repeats but may differ in a detail not shown here. Equal values may be shown once. Inconclusive results are not listed. Active and inactive are the calls of the source. Unless noted, calls follow the shape of the dose curve; as a rule, active = well fitted curve in the direction sought with a large enough effect; inconclusive = small, poorly fitted or top-dose-only effect, or another doubt; inactive = no such curve, though single readings can be large; an effect the other way counts as inactive or inconclusive.

Assay [1] can be described thus: qHTS profiling for inhibitors of Plasmodium falciparum (3D7) proliferation (AID 743322; call rule not given here;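 also: infected erythrocytes exposed to compound for 72 h before lysis; 100% = DMSO vehicle wells and 0% = 0.29 µM artemisinin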). The conditions noted are these: P. falciparum 3D7 proliferation; at 28.7 µM (top of the series) unless noted. In short, it runs like this:
(§1)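 Erythrocytes infected with P. falciparum (0.3% parasitemia, 2.5% hematocrit) incubated with compounds 72 h at 37 C, 5% CO2. Lysis with saponin/Triton buffer containing SYBR Green I, overnight at room temperature in the dark; DNA fluorescence (485/535 nm) normalised to 0.29 uM artemisinin and DMSO.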

Assay [2] in a line: qHTS profiling for inhibitors of Plasmodium falciparum (DD2) proliferation (AID 743323; call rule not given here). The conditions noted are these: lower = more inhibition; at 28.7 µM (top of the series) unless noted. Put shortly:
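P. falciparum Dd2-infected erythrocytes (0.3% parasitemia, 2.5% hematocrit) exposed 72 h at 37 C, 5% CO2. Lysis with SYBR Green, overnight at room temperature, fluorescence 485/535 nm; normalized to 0.29 uM artemisinin and DMSO.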
Background: In qHTS, concentration-response curves come from the screen itself.

Assay [3] can be described thus: qHTS profiling for inhibitors of Plasmodium falciparum (HB3) proliferation (AID 743324).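 Also: 100% = DMSO vehicle wells and 0% = artemisinin-treated control wells.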 To be noted: Plasmodium falciparum HB3 blood-stage proliferation; at 28.7 µM (top of the series) unless noted. Put shortly: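 P. falciparum HB3 grown in erythrocytes (0.3% parasitemia, 2.5% hematocrit final) with compound for 72 h at 37 C, 5% CO2. Parasite DNA detected by SYBR Green after saponin/triton lysis overnight; normalized to 0.29 uM artemisinin and DMSO.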

Assay [4] can be described thus: qHTS profiling of the MIPE4 collection as inhibitors of Plasmodium falciparum (3D7) proliferation (AID 743344; call rule not given here;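 also: scaled between DMSO vehicle wells and 0.29 µM artemisinin as full inhibition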). To be noted: P. falciparum 3D7 in erythrocytes, SYBR Green DNA fluorescence, 72 h; at 28.5 µM (top of the series) unless noted. In short, it runs like this:
as §1

The nature of assay [5]: qHTS profiling of the MIPE4 collection as inhibitors of Plasmodium falciparum (DD2) proliferation (AID 743345; call rule not given here). The conditions noted are these: P. falciparum Dd2 in erythrocytes, SYBR Green DNA, 72 h; at 28.5 µM (top of the series) unless noted. In short, it runs like this:
as §1

The nature of assay [6]: qHTS profiling of the MIPE4 collection as inhibitors of Plasmodium falciparum (DD2) proliferation (Rep 2) (AID 743346; call rule not given here). To be noted: P. falciparum Dd2 in erythrocytes, SYBR Green DNA, 72 h; at 28.5 µM (top of the series) unless noted. Put shortly:
as §1

Assay [7] in a line: qHTS profiling of the MIPE4 collection as inhibitors of Plasmodium falciparum (HB3) proliferation (AID 743347; call rule not given here;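 also: plate controls were DMSO vehicle wells for no effect and artemisinin wells for full effect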). The conditions noted are these: P. falciparum HB3 in erythrocytes, SYBR Green DNA, 72 h; at 28.5 µM (top of the series) unless noted. Put shortly: as §1
A short description of assay [8]: High-throughput drug toxicity screening in the BPDCN cell line Gen2.2 (AID 1224824; call rule not given here;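 also: cells exposed to compounds for 48 h before reading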). The conditions noted are these: Gen2.2 BPDCN cells; at 45.8 µM (top of the series) unless noted. Put shortly:
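Seed 500 exponentially growing Gen2.2 cells/well; add compounds by pin tool; incubate 48 h, 37 °C, 5% CO2; add CellTiter-Glo, 15 min RT; read luminescence. % activity vs DMSO (100%) and bortezomib (0%).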

Assay [9] can be described thus: High-throughput drug toxicity screening in the BPDCN cell line Cal-1 (AID 1224825; call rule not given here). The conditions noted are these: Cal-1 BPDCN cell viability, qHTS; at 45.8 µM (top of the series) unless noted. Put shortly:
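500 Cal-1 cells/well, RPMI + glutamine + 10% FBS (phenol red-free); cpd added by pin tool; 48 h, 37C, 5% CO2; CTG 15 min RT, lumi read. Normalised: DMSO 100%, bortezomib 9.2 uM 0%.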

Assay [10] is described as follows: qHTS assay for measurement of the activity of small molecule inhibitors on Zika virus induced Caspase-3 activity in human iPSC derived neural progenitor cells (hNPCs) (AID 1224857). Also: % of control where 0% means no effect; nearly all actives have a fitted effect of over 65% in size. Put shortly: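 After overnight (16–20 h) culture at 350 cells/well, hNPCs get compound, then ZIKV 2 FFU/cell one hour later. Six hours on, Caspase-Glo 3/7 is added and luminescence measured.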

Assay [11] in a line: qHTS assay for measurement of the activity of small molecule inhibitors on Zika virus induced Caspase-3 activity in human astrocytoma cells (AID 1224859).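 Also: plate controls were ZIKV-infected untreated cells for no effect and uninfected cells for full effect.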 Put shortly: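 Inhibition of Zika-induced caspase-3/7 activity: SNB-19 cells, 1 h compound pretreatment, ZIKV 2 FFU/cell for 6 h at 37 C, Caspase-Glo luminescence read-out.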
A short description of assay [12]: qHTS Screen of the MIPE 4.0 Collection Against Ewings Sarcoma (RDES) (AID 1259252). Also: nearly all actives have a fitted effect of over 35% in size. Also: potency is read from the fitted curve at half-maximal effect. Put shortly:
(§2)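 CellTiter-Glo luminescence after 48 h compound exposure (titration) gave viability; percent activity used DMSO-treated cells as no inhibition and medium-only wells as full inhibition. Cells grown in RPMI/5% FBS, dosed 4 h post-seeding.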

A short description of assay [13]: qHTS Screen of the MIPE 4.0 Collection Against Ewings Sarcoma (TC71) (AID 1259253). Also: nearly all actives have a fitted effect of over 40% in size. Also: potency is read from the fitted curve at half-maximal effect. In short, it runs like this:
as §2

Assay [14] in a line: qHTS Screen of the MIPE 4.0 Collection Against Ewings Sarcoma (TC32) (AID 1259256). Also: nearly all actives have a fitted effect of over 45% in size. Also: potency is read from the fitted curve at half-maximal effect. In short, it runs like this:
as §2

Assay [15] can be described thus: qHTS Screen of the MIPE 4.0 Collection Against Ewings Sarcoma (EW8) (AID 1259255). Also: nearly all actives have a fitted effect of over 35% in size. Also: potency is read from the fitted curve at half-maximal effect.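 As to viability: 100% = DMSO-treated cells and 0% = medium-only wells without cells.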 Put shortly: as §2
The nature of assay [16]: qHTS assay to identify small molecule inhibitors of chordoma cells - UCH-1 (AID 1259355). Also: % is scaled to controls: 0 for no effect and ±100 for the full control effect; nearly all actives have a fitted effect of over 55% in size. Put shortly: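 Seed 800 cells per well; incubate overnight at 37 C, 5% CO2. Add test compounds (15 concentrations), then the auranofin–topoisomerase-agent combination. Incubate 48hr, add CellTiter-Glo, wait 30min, read luminescence.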
A short description of assay [17]: qHTS assay to identify small molecule inhibitors of chordoma cells - UCH-2 (AID 1259356). Also: % is scaled to controls: 0 for no effect and ±100 for the full control effect.

Turning to `COc1cc2c(cc1OC)CN(CCc1ccc(NC(=O)c3cccc4c(=O)c5cccc(OC)c5[nH]c34)cc1)CC2`, the remaining parasite growth % (stronger effect = lower value) in assay [1] was -0.733%. The same compound showed an activity, percent of control in assay [2] of 0.466%. Further, the remaining proliferation (% of control), lower = more inhibition in assay [3] was -0.901%. The same compound showed a parasite growth, % of DMSO control in assay [4] of 5.92%. Besides, in assay [5], the parasite growth remaining, % of DMSO control (lower = more inhibition) was determined as 7.47%. In addition, the parasite growth, % of control (lower = inhibition) in assay [6] worked out at 10%. Moreover, the growth, % of control in assay [7] worked out at 4.23%. The cell viability, % of control (lower = more cytotoxic) in assay [8] is 238%. Moreover, the viability (% of control) in assay [9] came to 104%. Further, the Potency entry in assay [10] and in assay [11] was “inactive” each time. Moreover, the figures for the Potency in assay [12] and in assay [13] were 10.5 µM (active) and 20.9 µM (active), respectively.

On to `CCOc1cc(C=C2C(=O)N(c3ccccc3)N=C2C)cc(Cl)c1OCC(=O)OC`, for which the remaining parasite growth % (stronger effect = lower value) in [1] is 88.1%. Besides, the activity, percent of control in [2] turned out to be 92.3%. Besides, the remaining proliferation (% of control), lower = more inhibition in assay [3] amounted to 102%. In [4], this compound came in with a parasite growth, % of DMSO control of 102%. Further, the parasite growth remaining, % of DMSO control (lower = more inhibition) in assay [5] turned out to be 97.3%. Besides, the parasite growth, % of control (lower = inhibition) in [6] stood at 106%. The cell viability, % of control (lower = more cytotoxic) in [8] is 14.1%. The viability (% of control) in assay [9] turned out to be 61.6%. Also, the Potency entry in assay [10], in assay [11] and in assay [13] was “inactive” in each case. Further, the values for the Potency in assay [12] and in assay [14] were 5.26 µM (active) and 5.9 µM (active), respectively.

In assay [4], `OC(CCN1CCCCC1)(c1ccccc1)C1CC2C=CC1C2` (stereo unspecified) yielded a parasite growth, % of DMSO control of 38.1%. Besides, the parasite growth remaining, % of DMSO control (lower = more inhibition) in assay [5] came to 75.2%. Moreover, the parasite growth, % of control (lower = inhibition) in assay [6] worked out at 44.2%. In assay [7], this compound came in with a growth, % of control of 35.8%. Further, in assay [8], the cell viability, % of control (lower = more cytotoxic) was determined as 127%. In assay [9], the viability (% of control) was 107%. Also, the Potency result in assay [10], in assay [11], in assay [12], in [13], in assay [15] and in [14] was “inactive” in each case. The Potency entry in assay [16] is “inactive”.

As to `COc1ccc2nc(S(=O)Cc3ncc(C)c(OC)c3C)[nH]c2c1` (stereo unspecified), in assay [1], the remaining parasite growth % (stronger effect = lower value) is 91.3% and 101%. The activity, percent of control in [2] is 93.3% and 100%. Besides, the remaining proliferation (% of control), lower = more inhibition in [3] is 79.1% and 76.7%. Also, in [4], the parasite growth, % of DMSO control stood at 61.2%. The compound further showed a parasite growth remaining, % of DMSO control (lower = more inhibition) in [5] of 95%. Besides, the parasite growth, % of control (lower = inhibition) in assay [6] was found to be 72.1%. Also, the growth, % of control in [7] came out at 84.6%. For the same compound, the cell viability, % of control (lower = more cytotoxic) in assay [8] was determined as 138%. Besides, the viability (% of control) in [9] turned out to be 96.8%. The Potency result in assay [10], in [11], in assay [15] and in assay [16] was “inactive” each time. Further, in [12], the Potency was 16.6 µM (active). Further, in assay [17], the result was inactive.

`Cc1cccc(-c2[nH]c(C(C)(C)C)nc2-c2ccc3nccnc3c2)n1`: the remaining parasite growth % (stronger effect = lower value) in [1] is 54.8%. This compound showed an activity, percent of control in assay [2] of 67.1%. For the same compound, the remaining proliferation (% of control), lower = more inhibition in assay [3] stood at 27%. The parasite growth, % of DMSO control in assay [4] stood at 23.7%. Further, in assay [5], the parasite growth remaining, % of DMSO control (lower = more inhibition) was 47.6%. Moreover, in assay [6], the parasite growth, % of control (lower = inhibition) worked out at 34.2%. For the same compound, the cell viability, % of control (lower = more cytotoxic) in assay [8] was determined as 391%. Further, in [9], the viability (% of control) worked out at 15.5%. Also, the Potency result in assay [10] and in [11] was “inactive” each time. For the same compound, the Potency in assay [12] was 16.6 µM (active); in assay [13], 26.4 µM (active); in assay [15] it was 23.5 µM (active); in assay [14] it was 20.9 µM (active).

`O=C(Nc1nc2ccccc2n1CCN1CCOCC1)c1cccc([N+](=O)[O-])c1`: in [6], the parasite growth, % of control (lower = inhibition) is 17.9%. Further, the cell viability, % of control (lower = more cytotoxic) in [8] was 43.3%. Further, in assay [9], the viability (% of control) worked out at 4.89%. Besides, the Potency result in [10] and in assay [11] was “inactive” each time. For the same compound, the Potency is 20.9 µM (active) in assay [12], 23.5 µM (active) in assay [13], 20.9 µM (active) in assay [15] and 18.7 µM (active) in assay [14].

For `Cc1ccccc1C(C(=O)NC1CCCC1)N(C(=O)Cn1cnc2ccccc21)c1cccc(F)c1` (stereo unspecified), the remaining parasite growth % (stronger effect = lower value) in assay [1] came to 45.1%. Besides, the remaining proliferation (% of control), lower = more inhibition in [3] was 34.4%. The compound further came in with a parasite growth, % of DMSO control in assay [4] of 72.9%. This compound had a parasite growth remaining, % of DMSO control (lower = more inhibition) in assay [5] of 65.6%. For the same compound, in [6], the parasite growth, % of control (lower = inhibition) is 38%. In addition, the growth, % of control in assay [7] was determined as 97.9%. Besides, the cell viability, % of control (lower = more cytotoxic) in assay [8] amounted to 30.2%. Besides, the viability (% of control) in assay [9] stood at 102%. The Potency entry in assay [10] and in [11] was “inactive” each time.

As for `Cc1ccc2c(c1)C(=O)[C@@]1(O)CCN(c3ccccc3)C1=N2`, the remaining parasite growth % (stronger effect = lower value) in assay [1] was found to be 104%. In addition, the remaining proliferation (% of control), lower = more inhibition in assay [3] stood at 36.1%.

With `NC(=O)c1ccc(-c2nc(-c3ccc4c(c3)OCCO4)c(-c3ccccn3)[nH]2)cc1`, the remaining parasite growth % (stronger effect = lower value) in assay [1] is 15.5%. In [2], this compound showed an activity, percent of control of 4.9%. Further, in [3], the remaining proliferation (% of control), lower = more inhibition was determined as 13.2%. Also, in assay [4], the parasite growth, % of DMSO control is 25.9%. In assay [5], the parasite growth remaining, % of DMSO control (lower = more inhibition) is 18.9%. In addition, the parasite growth, % of control (lower = inhibition) in [6] turned out to be 18.6%. The growth, % of control in [7] worked out at 12.9%. Moreover, the cell viability, % of control (lower = more cytotoxic) in assay [8] was 607%. In addition, the viability (% of control) in assay [9] was 102%. The Potency result in assay [10] and in assay [11] was “inactive” throughout. The Potency in assay [13] was 23.5 µM (active).
